From PubChem BioAssay
Compounds with a hit are over-represented: about 19% of the library has one in this group of screens.
Pf growth 48h: inhibits P. falciparum growth in the first generation, 48 h; P. falciparum luciferase growth in erythrocytes, 48 h; Potency, µM (series often up to 28.7 µM), without a hit: at the top dose activity change, negative = inhibition, usual class: inhibitors; actives 5.9% (n = 310,000); also: potency is read from the fitted curve at half-maximal effect; % is scaled to controls: 0 for no effect and ±100 for the full control effect
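Luciferase-expressing parasites in RBCs, 2% Hct / 0.1% parasitemia final; RPMI 1640 + 0.5% Albumax; 37 C, 5% CO2, one generation; luminescence read-out, lower signal = inhibition.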
SARS PLP yeast: inhibitors of SARS-CoV papain-like protease in yeast | S. cerevisiae expressing SARS-CoV PLpro, growth rescue | Potency, µM (top dose mostly 32.9 µM), for the others: at the top dose activity, positive = growth rescue, hits mostly activators | actives 0.19% (n = 330,000); calls by dose curve; also: potency is read from the fitted curve at half-maximal effect; 0% is about no effect; nearly all actives have a fitted effect of over 55% in size
Shiga inhibitor: blocks Shiga toxin action in Vero cells; Vero cells, Shiga toxin protein synthesis inhibition reporter; inhibition, % at 38.7 µM; actives 9.2% (n = 290,000); AID 2315; in the data active = inhibition mostly above about 28%, no sharp cut-off; inactive = mostly below about 43%; also: 0% is about no effect
Pf growth 96h: P. falciparum growth inhibition at 96 hour, primary screen for plastid delayed-death inhibitors; P. falciparum luciferase reporter growth, 96 h; Potency, µM (highest dose often 28.7 µM), without a hit: at the highest dose activity change, negative = inhibition, hits mostly inhibitors; actives 6.9% (n = 320,000); AID 504834; also: potency is read from the fitted curve at half-maximal effect; % is scaled to controls: 0 for no effect and ±100 for the full control effect
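Two-generation exposure (96 h) targets delayed-death phenotype. Reporter parasites carrying integrated firefly luciferase, in red cells at 2% hematocrit and 0.05% parasitemia final, kept at 37 C, 5% CO2; luminescence loss indicates inhibition.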
Cycloheximide cs: affects cycloheximide protein synthesis inhibition readout, counter-screen. cell reporter, cycloheximide protein synthesis inhibition counterscreen. max response, %. actives 12% (n = 300,000). AID 2314; in the data active = max response mostly above about 13%, no sharp cut-off; inactive = mostly below about 14%; also: read at 38.3 µM for the half of the compounds with a filed dose; 0% is about no effect
AMA1-RON2 inh: AMA1-RON2 (P. falciparum) interaction inhibition; AlphaScreen AMA1-biotinylated RON2 peptide binding; Potency, µM (titrated, usually from 58.2 µM), for inactives: at the highest dose activity change, negative = inhibition, most hits filed as inhibitors; actives 0.2% (n = 360,000); AID 720542;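 also: potency is read from the fitted curve at half-maximal effect; 0% = vehicle wells and -100% = peptide control; nearly all actives have a fitted effect of over 45% in size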
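AMA1 (3D7) with his tag at 25 nM final met compounds first, then biotinylated RON2 peptide at 25 nM; detection used donor plus acceptor beads, 10 µg/mL apiece, read by AlphaScreen after 30 min at room temperature.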
An asterisk follows results filed as active; ? = inconclusive; nt = not tested or not shown; [ ] = remark or other dose. Unless noted, calls follow the shape of the dose curve; as a rule, active = well fitted curve in the direction sought with a large enough effect; inconclusive = small, poorly fitted or top-dose-only effect, or another doubt; inactive = no such curve, though single readings can be large; an effect the other way counts as inactive or inconclusive.

SMILES | Pf growth 48h | SARS PLP yeast | Shiga inhibitor | Pf growth 96h | Cycloheximide cs | AMA1-RON2 inh
Cn1c(N)c(C(=O)COC(=O)CCC2CCCCC2)c(=O)n(C)c1=O | -23% | -3% | -10 | 0% | -1 | -6%
O=C(NCCN1CCOCC1)c1cccc(NS(=O)(=O)c2ccc(Br)cc2)c1 | -9% | 7% | nt | ? | nt | -10%
CN1C(=O)CCC(CCC(=O)O)(c2ccccc2O)C1=O (stereo not given) | nt | 2% | -9 | -4% | 7 | 1%
Cc1[nH]c2ccc(C(=O)Nc3ccncc3)cc2c1C | ? | -2% | 50* | 12µM* | 23* | 2%
Cc1ccc(C(=O)/C=C/c2ccc(-c3ccccc3[N+](=O)[O-])o2)cc1 | 6% | -14% | -4 | 17% | -1 | ?
Cc1ccc(-c2nnc(CSc3nnc(C)s3)o2)cc1 | 93% | 2% | 80 | nt | 33* | 1%
Cc1ccc(CCS(=O)(=O)c2ccc(C(C)(C)C)cc2)cn1 | 112% | -2% | -10 | -9% | -1 | 12%
Cc1ccc(CCNC(=O)C2CCC(=O)N(Cc3ccccc3F)C2)o1 (stereo not given) | ? | -1% | 102* | 7% | 40* | -13%
CN1C(=O)/C(=C\c2ccc(N3CCCCCC3)cc2)C(=O)NC1=S | 2% | 3% | -1 | 34% | 17 | -2%
COC(=O)c1ccc2c(=O)n(CCN3CCOCC3)c(SCC(=O)C(C)(C)C)nc2c1 | ? | 2% | -20 | 13µM* | -5 | 0%
Cn1c(SCC(=O)c2ccc(O)c(O)c2)nnc1-c1cccs1 | ? | -1% | 11 | ? | 26* | 16%
Cc1ccc(NC(=O)C2OCCc3ccccc32)cc1 (stereo not given) | 46% | -6% | 79* | 48% | 40* | 10%
Cc1ccccc1OCc1nnc2c3cnn(C)c3ncn12 | 137% | 1% | 74 | 32% | 39* | 3%
COC(=O)Nc1ccc(S(=O)(=O)N2c3ccccc3CCC2C)cc1 (stereo not given) | 15µM* | -3% | -4 | 65% | -4 | 5%
CCOC(=O)c1sc(NC(=O)CN2C(=O)C3CC=CCC3C2=O)nc1C (stereo not given) | -1% | 3% | nt | 21% | nt | 11%
CN(CCCNC(=O)c1cccc(N2CCCC2=O)c1)c1ccccc1 | ? | 11% | 15 | 61% | 16* | -12%
CCCCCSc1cc(OC)c(CCN)cc1OC | ? | -3% | -28 | ? | -2 | -30%
CCCCN(C)C(=O)C1CCCN(S(=O)(=O)c2ccc3c(c2)CC(C)N3C(=O)C2CC2)C1 (stereo not given) | ? | -3% | 1 | 13µM* | 21 | 12%
O=[N+]([O-])c1ccc(N/N=C/c2sc(N3CCOCC3)nc2-c2ccccc2)c(S(=O)(=O)Nc2ccc(Cl)cc2)c1 | ? | 1% | -5 | ? | -3 | 24%
CCOC(=O)c1sc(NCCNc2nc(C)c(C(=O)OCC)s2)nc1C | -22% | 1% | 8 | ? | -3 | -1%
Cc1occc1C(=O)NN1C(=O)C2C3CCC(O3)C2C1=O (stereo not given) | -22% | -4% | -2 | -19% | -5 | -12%
C(=C\c1ccccc1)/CSc1nnc(-c2ccccn2)n1Cc1ccco1 | ? | -12% | -9 | nt | 0 | 3%
CC(C)(Oc1ccc(Cl)cc1)C(=O)NCc1ccncc1 | 29% | 1% | -4 | -66% | 1 | 5%
COc1ccc(CCNC(=O)COc2coc(CN3c4ccccc4CC3C)cc2=O)cc1OC (stereo not given) | 9.3µM* | 4% | nt | ? | nt | -19%
CC(=O)Nc1cc(=O)c2cccnc2[nH]1 | nt | nt | nt | nt | nt | 14µM*
SMILES | Pf growth 48h | SARS PLP yeast | Shiga inhibitor | Pf growth 96h | Cycloheximide cs | AMA1-RON2 inh
CCN(CC)CCCCNc1ncc2cc(-c3cc(OC)cc(OC)c3)c(NC(=O)NC(C)(C)C)nc2n1 | ? | 9% | -6 | 9.3µM* | -7 | -1%
CCN(CC)CCNC(=S)Nc1ccc2nc(N3CCCC3)cc(C)c2c1 | ? | -7% | 6 | -6% | -7 | -10%
Cc1cc(Br)cn2c(Cc3cccc(F)c3)c(-c3ccc(C#N)cc3)nc12 | nt | nt | nt | nt | nt | 4%
O=C(NCc1ccccc1)c1ccccc1NC(=O)C1CCCCC1 | ? | -9% | 8 | 12% | 8 | 2%
CCCCn1c(SCC(=O)NCc2cccs2)nc2c1c(=O)n(C)c(=O)n2C | nt | -4% | -12 | 9.3µM* | -2 | -3%
CC(C)(C)C(=O)N(Cc1ccc(Cl)cc1)c1cnccn1 | 3.3µM* | -1% | -4 | 5.2µM* | -2 | -1%
O=C1CN(C(=O)c2ccccc2)C(c2ccccc2)c2cc(F)ccc2N1 (stereo not given) | -13% | -3% | -2 | ? | 5 | -5%
CC(C)(C)c1ccc(-c2cn(-c3ccc(Br)cc3)c3[n+]2CCCS3)cc1 | 2.6µM* | 0% | 6 | ? | -2 | 9%
C=C[C@@H]1c2cc(C)ccc2N(S(=O)(=O)c2ccc(C)cc2)[C@H](c2ccccc2)C1(C#N)C#N | ? | -3% | nt | ? | nt | 0%
COc1cc(CC(NC(C)=O)C(=O)NC2CCN(C(=O)Nc3ccccc3Cl)CC2)cc(OC)c1 (stereo not given) | 24% | 0% | 24 | -4% | -4 | -3%
CCN(CC)S(=O)(=O)c1ccc(NC(=O)COC(=O)c2ccc(-n3nc(C)cc3C)cc2)cc1 | -12% | 1% | 10 | nt | 23 | -9%
COc1cc(/C=N/NC(=O)c2cccnc2)ccc1OCC(=O)Nc1ccccc1Cl | ? | 1% | 7 | ? | 22 | -3%
O=C(CSc1nccn1Cc1ccco1)Nc1ccccc1C(F)(F)F | 7% | ? | 21 | -2% | 28* | -15%
CCCCCCc1ccc(N2C[C@H](Cc3ccccc3)[C@@H](CC(=O)Nc3ccccc3)C2=O)cc1 | ? | -1% | 44* | ? | 17* | 7%
COc1ccc(NC(=O)COC(=O)CCc2ccccc2)c(OC)c1 | ? | 0% | -3 | 27% | -2 | 5%
O=C(CN1C(=O)NC2(CCc3ccccc3C2)C1=O)Nc1ccc(F)cc1 (stereo not given) | -2% | 25% | -5 | -21% | -6 | 14%
CN(C)c1ccc(C(=C2C=CC(=[N+](C)C)C=C2)c2ccc(N(C)C)cc2)cc1 | 0.3µM* | nt | nt | 0.19µM* | nt | nt
O=S(=O)(c1ccc(F)cc1)N1CCN(Cc2cc3c(cc2Br)OCCO3)CC1 | ? | -12% | nt | ? | nt | 3%
CCN1CCN(c2nc3c(C)cccn3c(=O)c2/C=C(\C#N)C(=O)NC)CC1 | 3% | 0% | 3 | -5% | -7 | 5%
COc1ccc(N(C)S(=O)(=O)c2cccc(C(=O)NC3CCCCCC3)c2)cc1 | ? | -1% | 3 | ? | -1 | -9%
